# Measured values from PubChem BioAssay (EPA / NIEHS).
# A structure can be active in one record and inactive in another. Calls of active or inactive are those of the source. Rule for the calls: active = hit-call score of the fitted dose curve at least 0.9, where 1 is the maximum; inactive = score below 0.9.
# What was measured:
# [1] = ATG_M_61_CIS: Attagene CIS-FACTORIAL HepG2 Assay for M61 Transcription Factor (Internal Marker) (AID 2282937); conditions: HepG2 Attagene CIS-FACTORIAL M61 internal marker reporter; actives raise or lower the signal
# Summary of the method: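 Using transiently transfected HepG2 liver cells, reporter transcript levels were assessed 24 h post-dosing by RT-PCR and capillary electrophoresis. Changes in either direction were fitted relative to DMSO controls.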
# [2] = ATG_EGR_CIS: Attagene CIS-FACTORIAL HepG2 Assay for human Early Growth Response 1 (EGR1) (AID 2282938); conditions: HepG2 Attagene CIS-FACTORIAL EGR reporter mRNA; actives raise or lower the signal
# Summary of the method: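 Fluorescent capillary-electrophoresis signal of reporter cDNA fragments serves as read-out. HepG2 cells bear transiently transfected cis-promoter reporter units and are exposed 24 h; gain- or loss-of-signal is fitted against DMSO.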
# [3] = ATG_M_19_CIS: Attagene CIS-FACTORIAL HepG2 Assay for M19 Transcription Factor (Internal Marker) (AID 2282939); conditions: HepG2 Attagene CIS-FACTORIAL M19 internal marker reporter; actives raise or lower the signal
# Summary of the method: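 Background-control endpoint from a multiplexed HepG2 reporter panel. Cells carrying cis-regulated reporter constructs are treated 24 h, then reporter transcripts are amplified, fluorescently labelled and sized by capillary electrophoresis. DMSO defines baseline.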
# [4] = ATG_ERE_CIS: Attagene CIS-FACTORIAL HepG2 Assay for Estrogen Response Element (ERE) (AID 2282940); conditions: HepG2 ERE cis-reporter, Attagene RNA transcript; actives raise or lower the signal
# Summary of the method: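 Cells used were human hepatoma HepG2, transfected with multiple reporter transcription units under cis-regulatory promoters. Reporter mRNA, read 24 h post-dosing via fluorescent RT-PCR products on capillary electrophoresis, was fitted bidirectionally relative to DMSO.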
# [5] = target: Hepatocyte nuclear factor 3-beta (Homo sapiens) (UniProt Q9Y261); assay: ATG_FoxA2_CIS: Attagene CIS-FACTORIAL HepG2 Assay for human Forkhead box A2 (FOXA2) (AID 2282942); conditions: HepG2 cis-reporter transcription factor activity, 24 h; actives raise or lower the signal
# Summary of the method: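 Fluorescence signal of reporter cDNA fragments, separated by capillary electrophoresis, reflects endogenous transcription factor activity in transfected HepG2 after 24 h. Both increases and decreases fitted against DMSO.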
# [6] = ATG_GATA_CIS: Attagene CIS-FACTORIAL HepG2 Assay for human GATA Binding Protein (AID 2282944); conditions: HepG2 GATA cis-element reporter, Attagene multiplex mRNA; actives raise or lower the signal
# Summary of the method: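 Endogenous transcription factor activity was captured through cis-promoter-driven reporters in transfected HepG2 cells. After 24 h exposure, reporter transcripts were quantified by RT-PCR with fluorescent capillary electrophoresis, and responses fitted both directions against DMSO.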
# [7] = target: Bile acid receptor (Homo sapiens) (UniProt Q96RI1); assay: ATG_IR1_CIS: Attagene CIS-FACTORIAL HepG2 Assay for human Nuclear Receptor Subfamily 1 Group H Member 4 (NR1H4), IR1 submotif (AID 2282946); conditions: IR1 reporter transcription, actives raise or lower the signal
# Summary of the method: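 Readout: reporter transcript levels by RT-PCR with fluorescent capillary electrophoresis, from HepG2 cells transiently transfected with multiplexed cis-regulated reporters and dosed 24 h. Gain- or loss-of-signal fitted versus DMSO negative control.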
# [8] = ATG_ISRE_CIS: Attagene CIS-FACTORIAL HepG2 Assay for human Interferon Regulatory Factor 1 (IRF1) binding to an Interferon-Stimulated Response Element (ISRE) (AID 2282948); conditions: HepG2 ISRE cis-reporter (Attagene), mRNA transcription readout; actives raise or lower the signal
# Summary of the method: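 Multiplexed mRNA reporter readout in human liver HepG2 cells: cis-element-driven reporters transfected, compound added for 24 h, transcripts amplified, fluorescently labelled and sized by capillary electrophoresis; curve fitting bidirectional against DMSO.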
# [9] = ATG_M_32_CIS: Attagene CIS-FACTORIAL HepG2 Assay for M32 Transcription Factor (Internal Marker) (AID 2282949); conditions: HepG2 Attagene cis-factorial M32 reporter, mRNA; actives raise or lower the signal;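 note: background control marker of the multiplexed CIS panel rather than a real target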
# Summary of the method: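 HepG2 human liver cells transiently transfected with cis-promoter-driven multiple reporter transcription units, dosed 24 h. Reporter mRNA quantified by RT-PCR, FAM-labelled primer extension, HpaI digest and capillary electrophoresis; bidirectional fit versus DMSO baseline.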
# [10] = ATG_M_06_CIS: Attagene CIS-FACTORIAL HepG2 Assay for M06 Transcription Factor (Internal Marker) (AID 2282950); conditions: HepG2 Attagene CIS-FACTORIAL M06 internal marker reporter; actives raise or lower the signal
# Summary of the method: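 Steps: transfect HepG2 with multiplexed cis-element reporter constructs; dose chemical 24 h; extract RNA with DNase treatment; reverse-transcribe, PCR-amplify, 6-FAM label, HpaI digest; separate fragments by capillary electrophoresis. Activity fitted both directions versus DMSO.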
# [11] = target: Hypoxia-inducible factor 1-alpha (Homo sapiens) (UniProt Q16665); assay: ATG_HIF1a_CIS: Attagene CIS-FACTORIAL HepG2 Assay for human Hypoxia Inducible Factor 1 (HIF1A) (AID 2282951); conditions: HepG2 Attagene cis-factorial HIF1a reporter transcription; actives raise or lower the signal
# Summary of the method: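 Endogenous-TF cis reporter readout, human HepG2 cells, 24 h incubation; mRNA detected via RT-PCR and capillary electrophoresis fluorescence; DMSO-normalised bidirectional fitting.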
# [12] = target: Hepatocyte nuclear factor 6 (Homo sapiens) (UniProt Q9UBC0); assay: ATG_HNF6_CIS: Attagene CIS-FACTORIAL HepG2 Assay for human Hepatocyte Nuclear Factor 6 (HNF6) (AID 2282952); conditions: HepG2 Attagene cis-factorial HNF6 reporter transcription; actives raise or lower the signal
# Summary of the method: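 Endogenous factor activity read in transiently transfected HepG2 via promoter-regulated reporter transcripts. RNA harvested 24 h post-dosing, reverse-transcribed, PCR-amplified, FAM-labelled, HpaI-digested and resolved by capillary electrophoresis; fitted in both directions against DMSO.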
# [13] = target: Heat shock factor protein 1 (Homo sapiens) (UniProt Q00613); assay: ATG_HSE_CIS: Attagene CIS-FACTORIAL HepG2 Assay for human Heat Shock Transcription Factor 1 (HSE) (AID 2282953); conditions: HepG2 HSE cis-reporter, Attagene RNA transcription; actives raise or lower the signal
# Summary of the method: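 Cells were transfected with cis-element-driven reporter constructs, dosed for 24 h, then total RNA was reverse-transcribed and reporter cDNA amplified, FAM-labelled and digested with HpaI. Fragments were resolved by capillary electrophoresis; gain or loss was fitted against DMSO.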
# [14] = ATG_PBREM_CIS: Attagene CIS-FACTORIAL HepG2 Assay for human Phenobarbital-responsive Enhancer Module (PBREM) (AID 2282955); conditions: HepG2 PBREM cis-reporter, Attagene multiplexed transcription; actives raise or lower the signal
# Summary of the method: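 Readout: reporter mRNA, fluorescent RT-PCR fragments separated by capillary electrophoresis. System: HepG2 transiently transfected with cis-regulated reporter units. Exposure: 24 h. Analysis: bidirectional, DMSO baseline.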
# [15] = target: Paired box protein Pax-6 (Homo sapiens) (UniProt P26367); assay: ATG_Pax6_CIS: Attagene CIS-FACTORIAL HepG2 Assay for human Paired Box 6 (PAX6) (AID 2282956); conditions: HepG2 CIS-FACTORIAL PAX6 reporter transcription, RNA readout; actives raise or lower the signal
# Summary of the method: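 Fluorescent RT-PCR products separated by capillary electrophoresis report PAX6-linked promoter mRNA in HepG2 cells 24 h post-dose. Curves fitted bidirectionally, DMSO as negative control.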
# [16] = ATG_FoxO_CIS: Attagene CIS-FACTORIAL HepG2 Assay for human Forkhead box O (FoxO) (AID 2282943); conditions: HepG2 Attagene cis-reporter, FoxO element, mRNA; actives raise or lower the signal
# Summary of the method: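 24 h chemical exposure, HepG2 with transient cis-MRTU transfection. RNA extraction, oligo(dT) RT, reporter-specific PCR, primer-extension labelling, HpaI digestion, CE fragment analysis; bidirectional fit, DMSO baseline.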
# [17] = ATG_GRE_CIS: Attagene CIS-FACTORIAL HepG2 Assay for human Glucocorticoid Response Elements (GRE) (AID 2282947); conditions: HepG2 GRE cis-reporter, Attagene multiplex mRNA; actives raise or lower the signal
# Summary of the method: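 Cells (HepG2) bearing transfected cis-promoter reporter transcription units were treated with chemical for 24 hours. Reporter mRNA was measured via RT-PCR with capillary electrophoresis, and activity was fitted in both directions relative to DMSO.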
# [18] = ATG_Ets_CIS: Attagene CIS-FACTORIAL HepG2 Assay for human Erythroblast Transformation Specific (ETS) (AID 2282941); conditions: HepG2 ETS cis-reporter transcription, actives raise or lower the signal
# Summary of the method: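 Cis-regulated reporter mRNA induction in HepG2 (transient transfection), 24 h exposure, RT-PCR plus capillary electrophoresis detection; DMSO serves as negative control and baseline.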
# Chain of Hypoxia-inducible factor 1-alpha (Homo sapiens) (Q16665 whole entry, looked up): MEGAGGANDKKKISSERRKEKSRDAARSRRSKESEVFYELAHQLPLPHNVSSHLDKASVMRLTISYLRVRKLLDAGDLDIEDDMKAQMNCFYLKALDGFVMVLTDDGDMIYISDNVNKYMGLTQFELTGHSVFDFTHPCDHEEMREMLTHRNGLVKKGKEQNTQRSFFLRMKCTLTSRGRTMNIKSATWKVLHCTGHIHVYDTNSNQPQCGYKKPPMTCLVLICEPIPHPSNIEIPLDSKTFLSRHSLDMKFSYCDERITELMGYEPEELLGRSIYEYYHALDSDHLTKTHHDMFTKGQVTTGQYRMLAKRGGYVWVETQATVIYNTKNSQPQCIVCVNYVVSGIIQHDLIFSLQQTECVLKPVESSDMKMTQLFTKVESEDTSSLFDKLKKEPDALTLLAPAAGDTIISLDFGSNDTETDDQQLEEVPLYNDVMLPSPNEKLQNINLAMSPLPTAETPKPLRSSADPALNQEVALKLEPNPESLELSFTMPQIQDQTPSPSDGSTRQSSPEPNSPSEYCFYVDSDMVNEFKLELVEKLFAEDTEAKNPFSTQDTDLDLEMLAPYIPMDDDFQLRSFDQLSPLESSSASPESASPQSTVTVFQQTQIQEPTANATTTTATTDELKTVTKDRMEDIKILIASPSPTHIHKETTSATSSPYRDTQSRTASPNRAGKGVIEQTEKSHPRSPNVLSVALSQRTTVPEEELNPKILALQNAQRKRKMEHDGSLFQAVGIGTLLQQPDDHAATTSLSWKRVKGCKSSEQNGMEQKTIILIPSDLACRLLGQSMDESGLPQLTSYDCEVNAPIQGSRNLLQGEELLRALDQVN
# Chain of Bile acid receptor (Homo sapiens) (Q96RI1 whole entry, looked up): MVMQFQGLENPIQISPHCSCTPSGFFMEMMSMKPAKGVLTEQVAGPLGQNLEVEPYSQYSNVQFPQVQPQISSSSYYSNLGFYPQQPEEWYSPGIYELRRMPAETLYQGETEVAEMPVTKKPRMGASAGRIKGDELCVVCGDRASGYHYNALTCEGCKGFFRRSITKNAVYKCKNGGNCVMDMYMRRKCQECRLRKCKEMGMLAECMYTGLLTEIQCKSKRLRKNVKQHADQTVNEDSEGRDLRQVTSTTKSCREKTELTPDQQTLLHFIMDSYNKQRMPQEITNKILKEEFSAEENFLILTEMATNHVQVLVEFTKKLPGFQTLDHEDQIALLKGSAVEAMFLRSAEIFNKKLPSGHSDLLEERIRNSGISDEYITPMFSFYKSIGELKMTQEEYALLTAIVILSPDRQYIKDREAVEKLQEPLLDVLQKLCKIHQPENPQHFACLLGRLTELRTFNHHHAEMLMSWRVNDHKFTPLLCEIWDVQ
# Chain of Paired box protein Pax-6 (Homo sapiens) (P26367 whole entry, looked up): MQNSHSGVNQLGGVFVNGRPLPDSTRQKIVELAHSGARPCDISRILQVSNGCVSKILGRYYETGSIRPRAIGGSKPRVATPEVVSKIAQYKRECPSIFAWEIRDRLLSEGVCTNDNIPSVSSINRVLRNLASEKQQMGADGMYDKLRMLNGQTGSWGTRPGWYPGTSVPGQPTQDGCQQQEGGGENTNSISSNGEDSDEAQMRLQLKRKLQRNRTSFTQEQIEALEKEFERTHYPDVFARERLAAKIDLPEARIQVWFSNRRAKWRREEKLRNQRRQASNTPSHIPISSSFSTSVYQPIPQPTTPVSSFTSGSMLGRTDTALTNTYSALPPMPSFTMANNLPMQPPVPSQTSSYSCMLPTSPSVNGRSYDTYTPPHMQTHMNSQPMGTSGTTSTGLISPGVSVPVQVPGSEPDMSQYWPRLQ
# Chain of Heat shock factor protein 1 (Homo sapiens) (Q00613 whole entry, looked up, the tested form may be a part): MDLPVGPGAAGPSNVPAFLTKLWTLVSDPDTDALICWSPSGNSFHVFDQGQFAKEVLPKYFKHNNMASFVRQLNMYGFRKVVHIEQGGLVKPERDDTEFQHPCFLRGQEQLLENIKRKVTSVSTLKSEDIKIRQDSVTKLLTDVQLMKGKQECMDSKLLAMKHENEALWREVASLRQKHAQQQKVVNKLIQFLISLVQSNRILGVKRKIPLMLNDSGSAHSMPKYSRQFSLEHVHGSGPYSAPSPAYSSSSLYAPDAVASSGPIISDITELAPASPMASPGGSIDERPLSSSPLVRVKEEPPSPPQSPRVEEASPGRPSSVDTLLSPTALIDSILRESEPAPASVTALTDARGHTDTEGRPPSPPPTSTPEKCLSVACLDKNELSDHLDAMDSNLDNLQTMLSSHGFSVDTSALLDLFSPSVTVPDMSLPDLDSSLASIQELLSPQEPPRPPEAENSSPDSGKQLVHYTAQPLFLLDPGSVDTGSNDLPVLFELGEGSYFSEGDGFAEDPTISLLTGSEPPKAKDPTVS
# Chain of Hepatocyte nuclear factor 3-beta (Homo sapiens) (Q9Y261 whole entry, looked up, the tested form may be a part): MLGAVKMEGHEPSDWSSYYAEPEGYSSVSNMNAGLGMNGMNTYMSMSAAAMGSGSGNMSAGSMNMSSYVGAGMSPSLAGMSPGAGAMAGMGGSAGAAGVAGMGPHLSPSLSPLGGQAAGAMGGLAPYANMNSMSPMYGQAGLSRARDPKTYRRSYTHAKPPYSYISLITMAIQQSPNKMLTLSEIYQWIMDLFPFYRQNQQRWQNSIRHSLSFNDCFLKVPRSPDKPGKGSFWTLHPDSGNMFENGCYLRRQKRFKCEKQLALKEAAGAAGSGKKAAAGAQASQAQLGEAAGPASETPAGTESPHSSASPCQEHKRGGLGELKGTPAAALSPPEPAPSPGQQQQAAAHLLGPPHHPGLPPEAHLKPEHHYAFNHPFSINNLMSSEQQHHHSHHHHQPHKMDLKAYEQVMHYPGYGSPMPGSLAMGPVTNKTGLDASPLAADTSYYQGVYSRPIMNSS
# Chain of Hepatocyte nuclear factor 6 (Homo sapiens) (Q9UBC0 whole entry, looked up): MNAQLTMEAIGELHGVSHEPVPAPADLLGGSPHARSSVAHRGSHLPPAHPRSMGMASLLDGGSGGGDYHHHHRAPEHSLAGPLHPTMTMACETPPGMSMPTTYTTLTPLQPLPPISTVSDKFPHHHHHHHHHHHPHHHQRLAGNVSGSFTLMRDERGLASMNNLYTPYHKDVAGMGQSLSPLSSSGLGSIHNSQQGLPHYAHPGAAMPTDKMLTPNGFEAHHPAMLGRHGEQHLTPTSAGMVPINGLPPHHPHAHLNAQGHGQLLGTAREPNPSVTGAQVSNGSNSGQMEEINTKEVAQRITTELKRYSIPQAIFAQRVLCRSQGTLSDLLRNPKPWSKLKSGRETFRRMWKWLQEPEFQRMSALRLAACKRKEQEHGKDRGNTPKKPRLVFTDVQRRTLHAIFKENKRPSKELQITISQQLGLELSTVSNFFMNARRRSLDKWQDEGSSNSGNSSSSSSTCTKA
smiles,measurement,setting,value
O=C(O)C1(C(=O)Nc2ccc(Cl)cc2Cl)CC1,outcome,[1],inactive
same,outcome,[2],inactive
same,outcome,[3],inactive
same,outcome,[4],inactive
same,outcome,[5],inactive
same,outcome,[6],inactive
same,outcome,[7],inactive
same,outcome,[8],inactive
same,outcome,[9],inactive
same,outcome,[10],inactive
same,outcome,[11],inactive
same,outcome,[12],inactive
same,outcome,[13],inactive
same,outcome,[14],inactive
same,outcome,[15],inactive
C#C[C@]1(O)CC[C@H]2[C@@H]3CCC4=CC(=O)CC[C@@H]4[C@H]3CC[C@@]21CC,outcome,[1],inactive
same,outcome,[2],inactive
same,outcome,[3],inactive
same,outcome,[5],inactive
same,outcome,[16],inactive
same,outcome,[6],inactive
same,outcome,[17],inactive
same,outcome,[8],inactive
same,outcome,[9],inactive
same,outcome,[10],inactive
same,AC50,[11],3.15 µM (active)
same,outcome,[11],inactive
same,outcome,[12],inactive
same,outcome,[15],inactive
Oc1ccc(C(c2ccc(O)cc2)C(Cl)(Cl)Cl)cc1,outcome,[1],inactive
same,outcome,[2],inactive
same,outcome,[3],inactive
same,outcome,[18],inactive
same,outcome,[5],inactive
same,outcome,[6],inactive
same,outcome,[7],inactive
same,outcome,[17],inactive
same,outcome,[8],inactive
same,outcome,[9],inactive
same,outcome,[10],inactive
same,outcome,[11],inactive
same,outcome,[12],inactive
same,outcome,[13],inactive
same,outcome,[15],inactive
CC(C)(C)[C@@H](O)[C@@H](Cc1ccc(Cl)cc1)n1cncn1,outcome,[1],inactive
same,AC50,[2],26.1 µM (active)
same,outcome,[3],inactive
same,AC50,[18],68.5 µM (active)
same,outcome,[5],inactive
same,AC50,[16],12.6 µM (active)
same,outcome,[6],inactive
same,AC50,[7],41.3 µM (active)
same,AC50,[17],90.9 µM (active)
same,outcome,[8],inactive
same,outcome,[9],inactive
same,outcome,[10],inactive
same,outcome,[11],inactive
same,outcome,[12],inactive
same,outcome,[13],inactive
same,outcome,[15],inactive
